Compound activity from PubChem BioAssay.
NPC1 prom act: activates the NPC1 promoter. Huh7 NPC1 promoter luciferase reporter, 24 h. Potency, µM (titrated, usually from 9.22 µM), usual class: activators. 2.4% of 320,000 active. AID 485313; further: nearly all actives have a fitted effect of over 60% in size
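Readout is luciferase luminescence, reflecting NPC1 promoter activation in stably transfected Huh7 cells after 24 h compound exposure at 37 °C in reduced-serum medium with 10% FBS.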
ELG1 genotox: genotoxicity induction in ELG1-luciferase HEK293T cells. HEK293T ELG1-luciferase reporter, luminescence, 16 h. Potency, µM (series often up to 46 µM), hits mostly activators. 1.3% of 330,000 active. AID 504466; further: nearly all actives have a fitted effect of over 60% in size
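Genotoxicity was scored as increased ELG1-luciferase reporter signal, measured by ONE-Glo luminescence (30 min, room temperature). Compound or vehicle exposure of the HEK293T reporter cells lasted 16 hr at 37°C.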
Luc counter: Kinase-Glo luciferase inhibition (counter-screen). Q27757. Kinase-Glo luciferase, ATP luminescence, 8 min. Potency, µM (highest dose often 38.3 µM), usual class: inhibitors. 0.28% of 200,000 active. AID 1379; further: nearly all actives have a fitted effect of over 60% in size
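Luminescence was the read-out, taken after 8-minute incubation at ambient temperature. Luciferase turned over luciferin with 10 uM ATP in imidazole pH 7.2 buffer containing KCl, MgCl2, Tween 20 and BSA.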
SMN2 splice up: enhancers of SMN2 splice variant expression. HEK293 SMN2-luciferase splicing reporter, luminescence, 30-36 h. Potency, µM (series often up to 46.1 µM), hits mostly activators. 2.8% of 210,000 active; further: nearly all actives have a fitted effect of over 55% in size
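HEK293 cells carry an SMN2 minigene-luciferase reporter in which exon 7 inclusion puts luciferase in frame. Cells were seeded at 2000 cells/well, attached for 10-12 hours, then exposed to compounds for 30-36 hours at 37C before ONE-Glo luminescence.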
Rab9 prom act: activators of Rab9 promoter; Huh7 Rab9 promoter-luciferase reporter, luminescence, 24 h; Potency, µM (series often up to 9.22 µM), usual class: activators; 2.8% of 320,000 active; AID 485297; further: nearly all actives have a fitted effect of over 60% in size
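Promoter activation is measured as luciferase luminescence in Huh7 cells stably transfected with a Rab9 promoter–luciferase construct, following 24 h compound exposure at 37 °C and 10 min reagent incubation at ambient temperature.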
FLuc modulator: counter-screen for miR-21 project: firefly luciferase inhibitors or activators. 6.9% of 360,000 active. P08659. purified FLuc, Km substrates, luminescence inhibition. AID 588342. Potency, µM (highest dose often 57.5 µM), usual class: inhibitors; further: nearly all actives have a fitted effect of over 55% in size
Target sequence (P08659 whole entry, looked up): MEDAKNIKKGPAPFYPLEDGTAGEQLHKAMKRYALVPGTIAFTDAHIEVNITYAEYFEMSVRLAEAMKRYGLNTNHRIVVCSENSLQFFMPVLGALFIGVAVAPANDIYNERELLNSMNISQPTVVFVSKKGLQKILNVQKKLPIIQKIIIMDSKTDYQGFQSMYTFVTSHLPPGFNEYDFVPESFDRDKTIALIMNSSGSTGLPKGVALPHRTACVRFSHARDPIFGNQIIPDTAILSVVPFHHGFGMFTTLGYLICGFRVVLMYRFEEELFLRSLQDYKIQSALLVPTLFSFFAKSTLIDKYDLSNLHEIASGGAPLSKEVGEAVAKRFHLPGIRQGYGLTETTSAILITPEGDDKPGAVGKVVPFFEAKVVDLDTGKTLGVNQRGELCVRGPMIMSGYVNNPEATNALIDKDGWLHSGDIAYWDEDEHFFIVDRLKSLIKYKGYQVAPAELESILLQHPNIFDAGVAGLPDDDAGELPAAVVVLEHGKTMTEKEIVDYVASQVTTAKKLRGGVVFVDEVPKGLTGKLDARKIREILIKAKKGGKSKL
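Biochemical qHTS of compounds, final roughly 60 µM downward over six points, against 10 nM purified firefly luciferase using Km concentrations of substrates (10 uM D-luciferin, 10 uM ATP) in Tris acetate pH 7.5 buffer; luminescence output.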
Large screens that a line does not name were inactive. Rows were chosen to be rich in hits. Some 7.3% of all compounds tested hit in one or more screens of this group. The call rests on the fitted dose curve; in most records, active means well fitted curve in the direction sought with a large enough effect; inconclusive means small, poorly fitted or top-dose-only effect, or another doubt; inactive means no such curve, though single readings can be large; an effect the other way counts as inactive or inconclusive.

COc1ccc(-n2c(SCC(N)=O)nc3sc4c(c3c2=O)CCN(C)C4)cc1	none
CCOC(=O)c1cc(-c2ccccc2)n(CCC(=O)Nc2cc(OCC)ccc2OCC)c1C	none (no result: NPC1 prom act, ELG1 genotox, Luc counter, SMN2 splice up, Rab9 prom act)
COc1ccc(C2CC(c3ccc(Cl)cc3)=NN2c2ccc(S(N)(=O)=O)cc2)cc1 (centres undefined)	none (no result: NPC1 prom act, Luc counter, SMN2 splice up, Rab9 prom act, FLuc modulator)
CC(C)C(=O)Nc1cccc(-c2cnc3ccccc3n2)c1	NPC1 prom act inconclusive, ELG1 genotox inconclusive, Rab9 prom act inconclusive, FLuc modulator 15.1µM
CCc1cccc(C)c1NC(=O)CCCn1nc(C)c2sc3ccccc3c2c1=O	none (no result: NPC1 prom act, ELG1 genotox, Luc counter, SMN2 splice up, Rab9 prom act)
COc1ccc(Nc2cc(C)nc(N)n2)cc1	Rab9 prom act inconclusive, FLuc modulator inconclusive (no result: Luc counter, SMN2 splice up)
O=S(=O)(c1ccc2ccccc2c1)N1CCN(S(=O)(=O)c2ccc3ccccc3c2)CC1	none (no result: NPC1 prom act, ELG1 genotox, Rab9 prom act, FLuc modulator)
O=C(Nc1ccccc1O)c1ccc(Cl)cc1	NPC1 prom act 3.16µM, ELG1 genotox inconclusive, Rab9 prom act inconclusive, FLuc modulator 26.9µM
O=C(Nc1cccc(Cl)c1)c1ccc(OC(=S)N2CCOCC2)cc1	NPC1 prom act inconclusive, ELG1 genotox inconclusive, Rab9 prom act inconclusive, FLuc modulator 2.69µM
COC(=O)c1c(C)[nH]c(C)c1-c1ccccc1	none
COC(=O)c1cc(=O)nc2sc3cc(OC)ccc3n12	none
Cc1n[nH]c(=S)n1/N=C/c1ccc(OCc2ccc(Cl)cc2Cl)cc1	SMN2 splice up inconclusive, FLuc modulator inconclusive
COc1ccc(-c2nn(-c3ccccc3)cc2C#N)cc1	NPC1 prom act inconclusive, ELG1 genotox inconclusive, Rab9 prom act 3.5µM, FLuc modulator 5.4µM
CCCCn1c(SCc2c(C)noc2C)nc2cc(S(N)(=O)=O)ccc21	ELG1 genotox 18µM, SMN2 splice up inconclusive
O/C(=C\c1nc2ccccc2[nH]1)c1cccs1	NPC1 prom act 3.5µM, ELG1 genotox inconclusive, Rab9 prom act 4µM, FLuc modulator 13µM (no result: Luc counter, SMN2 splice up)
CC1=NN(C(N)=S)C(=O)C1N=Nc1ccc(S(N)(=O)=O)cc1 (centres undefined)	FLuc modulator 19µM (no result: Luc counter, SMN2 splice up)
CCN(CC)C(=O)CCCOc1ccc(Cl)cc1Cl	NPC1 prom act 3.16µM, Rab9 prom act inconclusive, FLuc modulator inconclusive
COc1ccccc1N(CC(=O)Nc1ccc2c(c1)OCCO2)S(C)(=O)=O	none
COc1ccccc1OCc1ccc(C(=O)Nc2cc(OC)c(OC)c(OC)c2)o1	none (no result: Luc counter, SMN2 splice up)
Cc1nc(C)c(-c2csc(Nc3ccccn3)n2)s1	NPC1 prom act 0.56µM, ELG1 genotox inconclusive, Rab9 prom act 0.5µM, FLuc modulator 2.4µM (no result: Luc counter, SMN2 splice up)
CC(C)(C)/C(O)=C/c1nc2ccccc2[nH]c1=O	none
CCOC(=O)Cc1cc(=O)n(-c2nc3ccccc3s2)[nH]1	FLuc modulator 23.9µM
Cc1ccc(CNc2ccc3c(c2)OCO3)cc1	FLuc modulator 23.9µM (no result: NPC1 prom act, ELG1 genotox, Rab9 prom act)
CCN(CC)c1ccc(N=Cc2ccc([N+](=O)[O-])o2)cc1	FLuc modulator 6.75µM
CC(C)NC(=O)N1CCCN(c2nc3ccc(Cl)cc3s2)CC1	FLuc modulator inconclusive (no result: Luc counter, SMN2 splice up)
CCOc1ccccc1CNC(=O)c1cn(-c2ccc(OC)cc2)c(=O)c2ccccc12	FLuc modulator 9.53µM (no result: NPC1 prom act, ELG1 genotox, Luc counter, SMN2 splice up, Rab9 prom act)
O=C1CC[C@@]23/C=C/C(=O)NCCCCNCCCNC(=O)/C=C/c4ccc(c2c4)OC3C1 (some centres undefined)	none (no result: NPC1 prom act, ELG1 genotox, Rab9 prom act, FLuc modulator)
CC(=O)Nc1ccc(N=c2cc([N+](=O)[O-])cc(Cl)n2O)cc1	none (no result: Luc counter, SMN2 splice up)
Cc1ccsc1/C=C1\SC(=S)N(CC2CCCO2)C1=O (centres undefined)	ELG1 genotox inconclusive, Rab9 prom act inconclusive, FLuc modulator 10.7µM
Cc1ccc(N2C(=O)CSC2c2ccc3c(c2)OCO3)cc1 (centres undefined)	none
Cc1ccc(S(=O)(=O)CCC(=O)OCC(=O)c2ccc(C)c(C)c2)cc1	FLuc modulator inconclusive
O=C(c1ccccc1)c1ccc(Cn2cc(-c3ccccc3)nn2)cc1	ELG1 genotox inconclusive, FLuc modulator 13µM (no result: Luc counter, SMN2 splice up)
Cc1ccccc1-c1ccc(/C=C2/SC(N3CCOCC3)=NC2=O)o1	FLuc modulator inconclusive (no result: Luc counter, SMN2 splice up)
